From PubChem BioAssay AID1159580 (chemical genetic matrix, 2015)
The whole screen tested about 5,500 compounds, of which about 2,000 (36%) were called active. Not shown: some 18% with an inconclusive outcome. Cut-off read from the data, not from the text of the source: active = normalized growth mostly below about 0.91 (no sharp cut-off); inconclusive = no clear call, values can overlap the other calls; inactive = mostly above about 0.92. The list shows a part of the results.

Test: chemical genetic growth profiling, strain panel (AID 1159580);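 note: tested at 20 µM; growth read once vehicle control cultures reached saturation at 30 °C; 1 = growth at the plate median or of vehicle wells; lower values mean less growth of the strain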
Conditions: growth OD

Measured: normalized growth

CC(C)(Sc1cc(C(C)(C)C)c(O)c(C(C)(C)C)c1)Sc1cc(C(C)(C)C)c(O)c(C(C)(C)C)c1
inactive: S. cerevisiae deletion strains, locus YJR075W, strain HOC1, hits give low values 1.01 | S. cerevisiae deletion strains, locus YKL068W, hits give low values 1.01 | S. cerevisiae deletion strains, locus YKL085W, strain MDH1 (second series), hits give low values 1.05 | S. cerevisiae deletion strains, locus YKL085W, strain MDH1, hits give low values 1.05 | S. cerevisiae deletion strains, locus YKL160W, strain elf1, hits give low values 0.99 | S. cerevisiae deletion strains, locus YKL190W, strain CNB1, hits give low values 1.01 | S. cerevisiae deletion strains, locus YKR001C, strain vps1, hits give low values 1.02 | S. cerevisiae deletion strains, locus YKR026C, strain gcn3, hits give low values 0.987 | S. cerevisiae deletion strains, locus YKR091W, strain srl3, hits give low values 1.02 | S. cerevisiae deletion strains, locus YLL001W, strain dnm1, hits give low values 0.996 | S. cerevisiae deletion strains, locus YLL026W, hits give low values 1 | S. cerevisiae deletion strains, locus YLL041C, strain sdh2, hits give low values 1.01 | S. cerevisiae deletion strains, locus YLR027C, strain aat2, hits give low values 0.994 | S. cerevisiae deletion strains, locus YLR039C, strain RIC1, hits give low values 1.02 | S. cerevisiae deletion strains, locus YLR058C, strain SHM2, hits give low values 1.01 | S. cerevisiae deletion strains, locus YLR102C, strain apc9, hits give low values 1.03 | S. cerevisiae deletion strains, locus YLR113W, strain HOG1, hits give low values 1.01 | S. cerevisiae deletion strains, locus YLR221C, strain rsa3, hits give low values 1.01 | S. cerevisiae deletion strains, locus YLR258W, strain gsy2, hits give low values 1.01 | S. cerevisiae deletion strains, locus YLR262C, strain YPT6 (second series), hits give low values 1 | S. cerevisiae deletion strains, locus YLR262C, strain YPT6, hits give low values 1.01 | S. cerevisiae deletion strains, locus YLR268W, strain sec22, hits give low values 1.09 | S. cerevisiae deletion strains, locus YLR320W, strain mms22, hits give low values 1 | S. cerevisiae deletion strains, locus YLR330W, strain CHS5, hits give low values 1.01 | S. cerevisiae deletion strains, locus YLR342W, strain FKS1 (second series), hits give low values 0.992 | S. cerevisiae deletion strains, locus YLR342W, strain FKS1, hits give low values 1 | S. cerevisiae deletion strains, locus YLR357W, strain rsc2, hits give low values 0.997 | S. cerevisiae deletion strains, locus YLR370C, strain arc18, hits give low values 1.01 | S. cerevisiae deletion strains, locus YLR371W, strain rom2, hits give low values 1.01 | S. cerevisiae deletion strains, locus YLR384C, strain iki3, hits give low values 0.99 | S. cerevisiae deletion strains, locus YLR418C, strain cdc73, hits give low values 1.07 | S. cerevisiae deletion strains, locus YML016C, strain PPZ1, hits give low values 0.999 | S. cerevisiae deletion strains, locus YML032C, strain rad52, hits give low values 1.03 | S. cerevisiae deletion strains, locus YML120C, strain ndi1, hits give low values 1 | S. cerevisiae deletion strains, locus YML124C, strain tub3, hits give low values 1.02 | S. cerevisiae deletion strains, locus YMR058W, strain fet3, hits give low values 1.02 | S. cerevisiae deletion strains, locus YMR078C, strain ctf18, hits give low values 1.03 | S. cerevisiae deletion strains, locus YMR125W, strain sto1, hits give low values 1 | S. cerevisiae deletion strains, locus YMR129W, hits give low values 1.01 | S. cerevisiae deletion strains, locus YMR205C, strain PFK2, hits give low values 1.01 | S. cerevisiae deletion strains, locus YMR223W, strain ubp8, hits give low values 1.02 | S. cerevisiae deletion strains, locus YMR231W, strain pep5, hits give low values 1 | S. cerevisiae deletion strains, locus YMR263W, strain SAP30, hits give low values 1.03 | S. cerevisiae deletion strains, locus YMR307W, strain GAS1, hits give low values 1.01 | S. cerevisiae deletion strains, locus YNL067W, strain RPL9B, hits give low values 1.03 | S. cerevisiae deletion strains, locus YNL071W, strain lat1, hits give low values 1.02 | S. cerevisiae deletion strains, locus YNL128W, strain TEP1, hits give low values 1.03 | S. cerevisiae deletion strains, locus YNL153C, strain GIM3, hits give low values 1.03 | S. cerevisiae deletion strains, locus YNL183C, strain NPR1, hits give low values 0.899 | S. cerevisiae deletion strains, locus YNL209W, strain ssb2, hits give low values 0.989 | S. cerevisiae deletion strains, locus YNL233W, strain BNI4, hits give low values 1.02 | S. cerevisiae deletion strains, locus YNL248C, strain rpa49, hits give low values 1.06 | S. cerevisiae deletion strains, locus YNL250W, strain rad50, hits give low values 1.02 | S. cerevisiae deletion strains, locus YNL271C, strain bni1, hits give low values 1.03 | S. cerevisiae deletion strains, locus YNL298W, strain CLA4, hits give low values 1.02 | S. cerevisiae deletion strains, locus YNL307C, strain MCK1, hits give low values 1.03 | S. cerevisiae deletion strains, locus YNL322C, strain KRE1 (second series), hits give low values 1.01 | S. cerevisiae deletion strains, locus YNL322C, strain KRE1, hits give low values 1.01 | S. cerevisiae deletion strains, locus YNR049C, strain mso1, hits give low values 1 | S. cerevisiae deletion strains, locus YNR052C, strain pop2, hits give low values 1.02 | S. cerevisiae deletion strains, locus YOL006C, strain TOP1, hits give low values 1.11 | S. cerevisiae deletion strains, locus YOL012C, strain htz1 1.15 | S. cerevisiae deletion strains, locus YOL147C, strain pex11, hits give low values 1.02 | S. cerevisiae deletion strains, locus YOR001W, strain rrp6, hits give low values 1.02 | S. cerevisiae deletion strains, locus YOR061W, strain CKA2, hits give low values 1.01 | S. cerevisiae deletion strains, locus YOR069W, strain VPS5, hits give low values 0.987 | S. cerevisiae deletion strains, locus YOR070C, strain gyp1, hits give low values 1 | S. cerevisiae deletion strains, locus YOR080W, strain dia2, hits give low values 0.996 | S. cerevisiae deletion strains, locus YOR083W, strain WHI5, hits give low values 0.998 | S. cerevisiae deletion strains, locus YOR106W, strain vam3, hits give low values 0.98 | S. cerevisiae deletion strains, locus YOR136W, strain idh2, hits give low values 1.03 | S. cerevisiae deletion strains, locus YOR144C, strain elg1, hits give low values 1.01 | S. cerevisiae deletion strains, locus YOR184W, strain ser1, hits give low values 1.03 | S. cerevisiae deletion strains, locus YOR231W, strain MKK1, hits give low values 0.996 | S. cerevisiae deletion strains, locus YOR265W, strain rbl2, hits give low values 0.997 | S. cerevisiae deletion strains, locus YOR270C, strain vph1, hits give low values 1.05 | S. cerevisiae deletion strains, locus YOR290C, strain snf2, hits give low values 1.01 | S. cerevisiae deletion strains, locus YOR316C, strain cot1, hits give low values 1.03 | S. cerevisiae deletion strains, locus YPL051W, strain arl3, hits give low values 0.988 | S. cerevisiae deletion strains, locus YPL055C, strain LGE1, hits give low values 1.03 | S. cerevisiae deletion strains, locus YPL078C, strain atp4, hits give low values 1.01 | S. cerevisiae deletion strains, locus YPL106C, strain sse1, hits give low values 1.01 | S. cerevisiae deletion strains, locus YPL240C, strain hsp82, hits give low values 1.03 | S. cerevisiae deletion strains, locus YPL241C, strain CIN2, hits give low values 1.01 | S. cerevisiae deletion strains, locus YPL256C, strain CLN2, hits give low values 1.03 | S. cerevisiae deletion strains, locus YPR119W, strain clb2, hits give low values 1.01 | S. cerevisiae deletion strains, locus YPR141C, strain kar3, hits give low values 1.02 | S. cerevisiae deletion strains, locus YPR163C, strain tif3, hits give low values 1.02 | S. cerevisiae deletion strains, locus YPR167C, strain met16, hits give low values 1.02 | S. cerevisiae deletion strains, strain wtn01, hits give low values 1.02 | S. cerevisiae strains, strain wild type, hits give low values 1.02
